Test results as given in the supplement of paper PMC6279402.
Counter-ions that a name gives are not always drawn. ± gives the standard deviation of the averaged measurements.

Tested on: A549
Test: relative viability (normalised to negative control = 1, bortezomib = 0) (fraction); higher = less cytotoxic
Conditions: inflammatory serum-free RHB-A with cytokines + LPS; 5 d + 24 h CellTiter-Blue; compound 300 nM; GSK126 pretreatment: none (vehicle)

SMILES | relative viability
CCS(=O)(=O)Nc1ccc2[nH]c(O)c(C(=Nc3ccc(CN4CCCCC4)cc3)c3ccccc3)c2c1 [Hesperadin] | 0.331 ± 0.022
Cc1ccc(C(=O)Nc2cccc(C(F)(F)F)c2)cc1Nc1nc(-c2cccnc2)nc2c1cnn2C | 1.06 ± 0.15
O=NN(CCCl)C(=O)NC1CCCCC1 [Lomustine, CCNU; Lomustine] | 0.976 ± 0.079
Nc1nc2[nH]cnc2c(=S)[nH]1 [Thioguanine] | 1 ± 0.073
C#Cc1cccc(Nc2ncnc3cc(OCCOC)c(OCCO)cc23)c1 [OSI-420 (Desmethyl Erlotinib)] | 0.505 ± 0.019
COc1cc2nccc(Oc3ccc(NC(=O)Nc4cc(C)on4)c(Cl)c3)c2cc1OC [AV-951(Tivozanib)] | 1.18 ± 0.18
COc1cc(Nc2ncc3c(n2)-c2ccc(Cl)cc2C(c2c(F)cccc2OC)=NC3)ccc1C(=O)O | 0.381 ± 0.048
CCC1=C[C@@H]2CN(C1)Cc1c([nH]c3ccccc13)[C@@](C(=O)OC)(c1cc3c(cc1OC)N(C)[C@H]1[C@@](O)(C(=O)OC)[C@H](OC(C)=O)[C@]4(CC)C=CCN5CC[C@]31[C@@H]54)C2 [Vinorelbine tartrate] | 0.307 ± 0.025
CNC(=O)c1ccc(C)c(-n2c(C)cc(OCc3ccc(F)cc3F)c(Br)c2=O)c1 | 0.974 ± 0.085
O=C(NC1CCNCC1)c1n[nH]cc1NC(=O)c1c(Cl)cccc1Cl | 0.136 ± 0.057
COc1cccc(-c2cc(=O)c3ccccc3o2)c1N | 0.825 ± 0.078
Oc1ccc(-c2nc(-c3ccc(F)cc3)c(-c3ccncc3)[nH]2)cc1 | 1.17 ± 0.19
O=C(NOC[C@H](O)CO)c1ccc(F)c(F)c1Nc1ccc(I)cc1F | 0.112 ± 0.0091
O=c1cc(N2CCOCC2)oc2c(-c3ccccc3)cccc12 | 0.835 ± 0.068
COc1ccc(-c2cc3c(C)nc(N)nc3n(C3CCC(OCCO)CC3)c2=O)cn1 (configuration not stated) | 0.087 ± 0.014
O=c1c(O)c(-c2ccc(O)c(O)c2)oc2cc(O)cc(O)c12 [QUERCETIN; Quercetin(Sophoretin); Quercetin dihydrate] | 0.945 ± 0.058
CC(C)(C)c1cnc(CSc2cnc(NC(=O)C3CCNCC3)s2)o1 | -0.0017 ± 0.0016
CN(C)c1ccc(-c2nc3ncc(Cl)c(N4CCN(CC(=O)Nc5nccs5)CC4)c3[nH]2)cc1 | 1.07 ± 0.066
Clc1ccc(C2(c3ccc(-c4cn[nH]c4)cc3)CCNCC2)cc1 | 0.854 ± 0.012

SMILES | relative viability
Cc1ccc([N+](=O)[O-])cc1S(=O)(=O)N(C)/N=C/c1cnc2ccc(Br)cn12 [PIK-75 Hydrochloride] | -0.00104 ± 0.0047
C=CC(=O)Nc1cccc(Oc2nc(Nc3ccc(N4CCN(C)CC4)cc3)ncc2Cl)c1 | 0.0677 ± 0.014
O=C(CCCCCCC(=O)Nc1ccccc1)NO [Vorinostat; SAHA] | 1 ± 0.19
CNC(=O)c1cc(COc2nnc(Nc3ccc(Cl)cc3)c3ccoc23)ccn1 [Telatinib (BAY 57-9352)] | 0.91 ± 0.13
Nc1nc(N)c2nc(-c3cccc(O)c3)c(-c3cccc(O)c3)nc2n1 | 0.776 ± 0.075
Nc1ccn([C@@H]2O[C@H](CO)[C@@H](O)[C@@H]2O)c(=O)n1 | 0.475 ± 0.1
CNC(=O)c1cc(Oc2ccc(NC(=O)Nc3cc(C(C)(C)C)nn3-c3ccc4ncccc4c3)c(F)c2)ccn1 [DCC-2036 (Rebastinib)] | 1.57 ± 0.06
N#Cc1ccc(C(c2ccc(C#N)cc2)n2cncn2)cc1 [Letrozole] | 0.932 ± 0.037
Cc1ccc(NC(=O)c2cccc(N(C)C)c2)cc1NC(=O)c1ccc(O)cc1 | 1.15 ± 0.042
O=C(Nc1c[nH]nc1-c1nc2ccc(CN3CCOCC3)cc2[nH]1)NC1CC1 | 0.279 ± 0.077
Cn1cc(-c2ccc3nnc(Sc4ccc5ncccc5c4)n3n2)cn1 | 0.903 ± 0.02
Nc1ncnc2c1c(-c1cnc3[nH]ccc3c1)nn2C1CCCC1 | 0.533 ± 0.069
CCc1cccc(CC)c1NC(=O)N1Cc2[nH]nc(NC(=O)c3ccc(N4CCN(C)CC4)cc3)c2C1 | 0.557 ± 0.075
O=C1NC(=O)/C(=C/c2ccc3c(c2)OC(F)(F)O3)S1 | 0.968 ± 0.092
CC(C)(C)Cn1c(N)nc2ccc(-c3[nH]c(C(C)(C)C)nc3-c3ccc(F)cc3)nc21 | 1.15 ± 0.18
CN(C)Cc1cccc(N=C(c2ccccc2)c2c(O)[nH]c3cc(C(N)=O)ccc23)c1 | 0.942 ± 0.13
C#Cc1cccc(Nc2ncnc3cc(OCCOC)c(OCCOC)cc23)c1 | 0.494 ± 0.031
O=c1ncn2nc(Sc3ccc(F)cc3F)ccc2c1-c1c(Cl)cccc1Cl | 1.03 ± 0.16
